Source: PubChem BioAssay
Activity calls are given as the source filed them.

What was measured:
Albumin (Bos taurus) = Albumin (Bos taurus) (UniProt P02769); assay: compounds binding labelled BSA control protein – biochemical, small-molecule microarray, Alexa647 label, 635/667 nm fluorescence, artefact control for SMM control protein annotation, profiling panel (AID 1118); details: BSA-A647 binding, fluorescence 635 nm, higher = more signal;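 further: score merges 667 nm emission intensity and signal-to-noise per printed compound spot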
Albumin (Bos taurus), sequence (P02769 whole entry, looked up): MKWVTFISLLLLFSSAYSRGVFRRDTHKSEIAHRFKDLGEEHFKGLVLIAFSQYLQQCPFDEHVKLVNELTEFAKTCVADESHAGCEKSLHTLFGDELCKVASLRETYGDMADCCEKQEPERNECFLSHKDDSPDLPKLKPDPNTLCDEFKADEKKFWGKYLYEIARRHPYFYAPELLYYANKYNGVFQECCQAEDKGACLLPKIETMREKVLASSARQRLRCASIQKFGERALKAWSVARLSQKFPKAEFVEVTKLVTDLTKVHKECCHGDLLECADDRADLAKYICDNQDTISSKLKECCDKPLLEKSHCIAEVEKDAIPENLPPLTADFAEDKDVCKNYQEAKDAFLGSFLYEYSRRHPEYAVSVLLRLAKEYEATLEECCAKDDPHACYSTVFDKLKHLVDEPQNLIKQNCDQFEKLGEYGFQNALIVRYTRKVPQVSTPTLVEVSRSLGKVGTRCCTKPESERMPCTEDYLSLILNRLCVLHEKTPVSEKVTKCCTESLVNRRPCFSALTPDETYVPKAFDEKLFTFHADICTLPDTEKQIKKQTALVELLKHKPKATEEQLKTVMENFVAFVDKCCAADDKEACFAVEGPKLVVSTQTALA

[1] = probe aXIP binding to arrayed compounds – biochemical, NeuroSMM set, 635/667 nm fluorescence, primary screen (AID 1119); details: small-molecule microarray, higher = more signal, called active from +8 up or from −8 down;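 further: probe is the protein aXip251-270 applied at 1 µg/mL to compound-printed slides; binding of probe to printed compounds measured as 667 nm fluorescence plus signal to noise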
[2] = probe aNOTCH3 binding on compound microarray – biochemical, small-molecule microarray, 635/667 nm fluorescence, primary screen (AID 1120); details: higher = more signal;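 further: probe is a biotin-tagged antibody raised against NOTCH3 rather than NOTCH3 protein; score merges spot fluorescence near 667 nm with spot signal to noise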
[3] = probe aNOTCH2 binding on compound microarray – biochemical, small-molecule microarray, 635/667 nm fluorescence, primary screen (AID 1121); details: higher = more signal;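 further: score merges feature fluorescence read at 667 nm with its signal to noise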
[4] = target: Carbonic anhydrase 2 (Homo sapiens) (UniProt P00918); assay: compounds binding carbonic anhydrase 2 – biochemical, small-molecule microarray, Alexa647-labelled CAII, profiling panel (AID 1122); details: CAII-A647 binding fluorescence, higher = more signal
[5] = COS7 lysate on small-molecule microarray, probe aHis, 635 nm (AID 1123); details: COS7 cell lysate, fluorescence, higher = more signal;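 further: z-score combines 667nm fluorescence intensity with signal-to-noise per printed compound spot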
[6] = probe aLAP1 signal on lysate-treated microarray – cell lysate, small-molecule microarray, COS7 lysate, primary screen (AID 1124); details: probe aLAP1, fluorescence, higher = more signal;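 further: lysate comes from COS7 cells expressing LAP1 and is applied at 0.3 µg/mL; score merges spot fluorescence near 667 nm with signal-to-noise over triplicate slides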
Sam68 (KHDRBS1) = assay: compounds binding KHDRBS1 protein – biochemical, small-molecule microarray, 635 nm fluorescence, primary screen (AID 1125); details: higher = more signal;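 further: score merges 667 nm channel intensity with signal to noise over triplicate slides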
[7] = test system: Chordin-like protein 2 (CHRDL2); assay: compounds binding chordin-like 2 – biochemical, small-molecule microarray, 635 nm fluorescence, primary screen (AID 1126); details: fluorescence 635 nm, higher = more signal;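 further: printed compound slides probed with Chrdl2 protein at 4 µg/mL for 1 h at 4 C; score merges 667 nm emission intensity with signal to noise over three replicate slides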
[8] = target: Concanavalin-A (Canavalia ensiformis) (UniProt P02866); assay: compounds binding concanavalin A lectin – biochemical, small-molecule microarray, Alexa647 label, 635 nm, artefact control for SMM control protein annotation, primary screen (AID 1127); details: ConA-A647 binding fluorescence, higher = more signal;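 further: z combines 667 nm emission intensity with signal-to-noise across three replicate slides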
Concanavalin-A (Canavalia ensiformis), sequence (P02866 whole entry, looked up): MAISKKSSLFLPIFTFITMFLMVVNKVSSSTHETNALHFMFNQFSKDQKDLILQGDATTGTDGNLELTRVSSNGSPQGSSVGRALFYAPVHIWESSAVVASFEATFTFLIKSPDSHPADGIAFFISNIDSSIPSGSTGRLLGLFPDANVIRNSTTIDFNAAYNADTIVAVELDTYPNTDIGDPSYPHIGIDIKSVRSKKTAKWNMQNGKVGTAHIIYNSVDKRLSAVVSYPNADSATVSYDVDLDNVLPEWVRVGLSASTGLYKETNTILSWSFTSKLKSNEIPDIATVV

[9] = compounds binding Alexa647 anti-His antibody – biochemical, small-molecule microarray, 635 nm fluorescence, artefact control for SMM control protein annotation, primary screen (AID 1128); details: higher = more signal;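 further: score merges feature fluorescence with signal-to-noise for each printed compound spot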
[10] = test system: Human papillomavirus type 1a E7 protein (residues 1-88); assay: HPV1a E7 small-molecule binders, primary screen, biochemical, small-molecule microarray, residues 1-88, 635 nm (AID 1129); details: small-molecule microarray binding, fluorescence 635 nm; higher = more signal
[11] = target: Focal adhesion kinase 1 (Homo sapiens) (UniProt Q05397); assay: PTK2 protein binding on printed compound slides – biochemical, small-molecule microarray, 635/667 nm fluorescence, BSA, DTT, primary screen (AID 1130); details: 635 nm fluorescence, higher = more signal;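 further: composite of spot emission at 667 nm and signal to noise over triplicate slides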
Focal adhesion kinase 1 (Homo sapiens), sequence (Q05397 whole entry, looked up): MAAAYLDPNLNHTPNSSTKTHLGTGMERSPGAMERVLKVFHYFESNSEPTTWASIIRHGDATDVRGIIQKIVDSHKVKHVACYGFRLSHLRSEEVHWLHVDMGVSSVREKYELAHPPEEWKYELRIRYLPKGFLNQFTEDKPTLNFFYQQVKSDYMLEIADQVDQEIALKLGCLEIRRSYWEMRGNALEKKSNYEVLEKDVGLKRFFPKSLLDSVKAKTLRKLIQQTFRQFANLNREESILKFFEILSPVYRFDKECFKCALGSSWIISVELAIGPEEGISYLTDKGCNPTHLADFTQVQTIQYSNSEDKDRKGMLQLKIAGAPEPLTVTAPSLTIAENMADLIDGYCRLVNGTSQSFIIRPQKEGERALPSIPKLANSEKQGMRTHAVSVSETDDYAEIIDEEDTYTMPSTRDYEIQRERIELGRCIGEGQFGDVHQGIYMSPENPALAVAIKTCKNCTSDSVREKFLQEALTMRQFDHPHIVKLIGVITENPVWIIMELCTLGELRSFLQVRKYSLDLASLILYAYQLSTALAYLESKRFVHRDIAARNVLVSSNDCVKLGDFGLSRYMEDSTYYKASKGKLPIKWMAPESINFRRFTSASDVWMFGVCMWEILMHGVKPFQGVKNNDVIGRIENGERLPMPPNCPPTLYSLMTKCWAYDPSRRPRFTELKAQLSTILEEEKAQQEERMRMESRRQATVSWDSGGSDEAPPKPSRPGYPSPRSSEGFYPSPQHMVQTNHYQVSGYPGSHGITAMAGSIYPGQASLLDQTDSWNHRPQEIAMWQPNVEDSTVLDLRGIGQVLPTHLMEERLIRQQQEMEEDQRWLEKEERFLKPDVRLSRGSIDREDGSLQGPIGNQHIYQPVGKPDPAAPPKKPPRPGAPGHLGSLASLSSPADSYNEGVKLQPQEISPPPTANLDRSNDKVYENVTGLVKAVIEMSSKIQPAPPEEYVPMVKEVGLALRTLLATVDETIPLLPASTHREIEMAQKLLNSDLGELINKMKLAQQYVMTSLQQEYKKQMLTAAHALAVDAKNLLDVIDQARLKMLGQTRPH

[12] = test system: Fibrinogen (Alexa647-labelled); assay: Alexa647-fibrinogen binding to printed small molecules – biochemical, small-molecule microarray, 635/667 nm fluorescence, artefact control for SMM control-protein annotation, profiling panel (AID 1131); details: fibrinogen-A647 binding fluorescence, higher = more signal;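 further: z-score merges 667 nm fluorescence with per-spot signal-to-noise over triplicate slides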
[13] = target: Follistatin (Homo sapiens) (UniProt P19883); assay: FST protein binding to printed compounds – biochemical, small-molecule microarray, 635/667 nm fluorescence, primary screen (AID 1132); details: 635 nm fluorescence, higher = more signal
Follistatin (Homo sapiens), sequence (P19883 whole entry, looked up): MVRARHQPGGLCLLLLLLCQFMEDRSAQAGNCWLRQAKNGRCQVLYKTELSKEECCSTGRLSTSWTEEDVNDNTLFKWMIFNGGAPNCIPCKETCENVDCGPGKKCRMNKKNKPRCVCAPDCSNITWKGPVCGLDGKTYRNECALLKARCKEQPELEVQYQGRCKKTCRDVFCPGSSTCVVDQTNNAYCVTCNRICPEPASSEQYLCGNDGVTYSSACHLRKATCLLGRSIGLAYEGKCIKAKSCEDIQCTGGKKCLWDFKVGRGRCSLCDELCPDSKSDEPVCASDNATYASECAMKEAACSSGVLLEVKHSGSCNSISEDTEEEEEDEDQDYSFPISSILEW

[14] = target: Fibroblast growth factor 2 (Homo sapiens) (UniProt P09038); assay: basic fibroblast growth factor binding to printed compounds – biochemical, small-molecule microarray, 635/667 nm fluorescence, primary screen (AID 1133); details: FGF2, fluorescence 635/667, higher = more signal
Fibroblast growth factor 2 (Homo sapiens), sequence (P09038 whole entry, looked up): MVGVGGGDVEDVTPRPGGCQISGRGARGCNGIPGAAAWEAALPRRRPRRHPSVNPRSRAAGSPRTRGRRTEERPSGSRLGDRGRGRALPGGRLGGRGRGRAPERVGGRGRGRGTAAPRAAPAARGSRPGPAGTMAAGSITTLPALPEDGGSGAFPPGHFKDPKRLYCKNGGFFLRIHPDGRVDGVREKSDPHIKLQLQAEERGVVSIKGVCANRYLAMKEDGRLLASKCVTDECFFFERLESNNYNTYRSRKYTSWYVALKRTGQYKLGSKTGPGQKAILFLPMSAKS

[15] = JC-1 mitochondrial potential readout, lung cancer cells – cell-based, A549, JC-1 fluorescence, basal, 24 h, 100 nL, profiling panel (AID 1138); details: higher = more signal;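 further: A549 lung adenocarcinoma cells under basal conditions with no added stimulus; test concentration not given here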
Lefty1 = Lefty1 protein binding to printed compounds – biochemical, small-molecule microarray, 635/667 nm fluorescence, primary screen (AID 1139); details: fluorescence 635/667, higher = more signal
[16] = test system: wheat germ agglutinin (Triticum aestivum), Alexa647-labelled; assay: Alexa647-WGA lectin binding to printed small molecules – biochemical, small-molecule microarray, 635/667 nm fluorescence, artefact control for SMM control-protein annotation, profiling panel (AID 1140); details: WGA-A647 binding, 635 nm fluorescence, higher = more signal;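 further: score merges 667 nm feature emission with signal to noise over triplicate slides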
[17] = target: Luciferin 4-monooxygenase (Photinus pyralis) (UniProt P08659); assay: inhibition of purified Photinus pyralis luciferase – biochemical, luminescence, purified enzyme, 2006 set, primary screen (AID 1141); details: purified firefly luciferase, SteadyGlo luminescence, 30 min; higher = more signal, called active from +8 up or from −8 down;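 further: cell-free assay with purified firefly luciferase at 100 ng per well in PBS; test concentration not given here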
Luciferin 4-monooxygenase (Photinus pyralis), sequence (P08659 whole entry, looked up): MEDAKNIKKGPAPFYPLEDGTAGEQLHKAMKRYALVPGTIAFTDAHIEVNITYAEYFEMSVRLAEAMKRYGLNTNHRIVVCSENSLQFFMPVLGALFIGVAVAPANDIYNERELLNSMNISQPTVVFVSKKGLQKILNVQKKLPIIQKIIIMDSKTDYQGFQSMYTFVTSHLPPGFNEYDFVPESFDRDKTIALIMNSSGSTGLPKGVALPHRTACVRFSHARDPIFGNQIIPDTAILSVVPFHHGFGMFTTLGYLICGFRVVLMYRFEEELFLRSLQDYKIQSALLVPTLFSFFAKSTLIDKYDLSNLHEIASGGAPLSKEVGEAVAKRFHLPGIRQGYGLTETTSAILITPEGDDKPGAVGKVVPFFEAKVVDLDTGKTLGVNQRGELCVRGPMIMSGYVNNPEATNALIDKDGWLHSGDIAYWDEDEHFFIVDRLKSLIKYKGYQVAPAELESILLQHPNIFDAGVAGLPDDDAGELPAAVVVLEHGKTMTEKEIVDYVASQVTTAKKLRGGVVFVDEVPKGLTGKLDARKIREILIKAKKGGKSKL

SMILES | composite z-score (Albumin (Bos taurus)) | composite Z-score [1] | composite z-score [2] | composite z-score [3] | composite z-score [4] | composite z-score [5] | composite z-score [6] | composite z-score (Sam68 (KHDRBS1)) | composite z-score [7] | composite z-score [8] | composite z-score [9] | composite z-score [10] | composite z-score [11] | composite z-score [12] | composite z-score [13] | composite z-score [14] | z-score [15] | composite z-score (Lefty1) | composite z-score [16] | z-score [17]
O=C1C[C@@](C(=O)NCC(F)(F)F)(c2ccc([N+](=O)[O-])cc2)[C@@H](c2ccc(CO)cc2I)N1C1CCCCC1 | 0.365 | 0.004 (inactive) | 0.03 | -0.0394 | 0.437 | 2.22 | -0.0164 | 1.23 | 0.189 | 0.676 | 0.226 | 1.25 | 0.466 | 0.9 | 1.05 | 1.26 | 1.8 | 0.394 | 0.834 | 0.59 (inactive)
C=C(CCCC)C(=O)CC[C@@H](OC(=O)c1ccccc1-c1ccccc1C(=O)O)c1ccc(OCCO)cc1 | -0.873 | 0.0426 (inactive) | -0.185 | -0.125 | 0.437 | 0.121 | -0.102 | 0.684 | 0.876 | 0.829 | -0.54 | 0.0862 | -0.72 | -0.277 | 1.42 | 1.37 | 0.118 | 0.797 | 0.427 | -2.06 (inactive)
[N-]=[N+]=NCc1ccccc1C[C@]1(C(N)=O)COC(c2ccc(OCCCO)cc2)=N1 | 0.624 | 0.155 (inactive) | 0.0225 | 0.106 | 0.656 | 2.24 | 1.29 | 0.48 | -0.846 | 0.556 | 0.0064 | 0.3 | -0.0367 | 0.389 | 1.24 | 0.261 | 0.564 | 0.299 | 0.821 | -2.06 (inactive)
O=C1OCCC/C=C\[C@H]2OC34C=CCN(Cc5ccccc5)C(=O)[C@H]3N(CCCO)C(=O)[C@@H]4C12 (stereo not given in full) | -0.937 | 0.581 (inactive) | -0.327 | -0.104 | 0.948 | -0.861 | 1.59 | -0.374 | -1.79 | -1.53 | -0.14 | -0.496 | -0.66 | -1.64 | -1.29 | -1.08 | 1.26 | -1.28 | -0.443 | -1.26 (inactive)
CO[C@H]1O[C@H](CO)[C@@H](OC(=O)Nc2ccccc2)[C@H](OC(=O)Nc2ccccc2)[C@@H]1OC(=O)Nc1ccccc1 | 0.809 | -0.0073 (inactive) | 0.289 | -0.0847 | 0.824 | 1.29 | 0.947 | 1.3 | 0.136 | 1.12 | 0.865 | 1.25 | 0.806 | 1.01 | 1.3 | 0.412 | -0.115 | 0.464 | 0.833 | 0.713 (inactive)
NC(=O)[C@@H]1[C@H]2C(=O)O[C@H](c3ccccc3)[C@H](c3ccccc3)N2[C@H](c2ccc(O)cc2)[C@@]12C(=O)Nc1ccccc12 | 0.257 | -0.622 (inactive) | -0.288 | -0.155 | 0.75 | 2.37 | 0.691 | 0.203 | -1.73 | -0.161 | -0.393 | -0.507 | 0.119 | -0.538 | -0.5 | -1.17 | -1.11 | -0.827 | 0.156 | -0.366 (inactive)
